# An excerpt weighted towards active compounds, which were near 2.6% of everything screened.
# Exocytosis inh: lytic granule exocytosis inhibition | TALL-104 LAMP-1 surface exposure, flow cytometry; cells stimulated with thapsigargin and PMA | inhibition, % at 10 µM | hit rate 0.66% among 360,000 | AID 651702;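 active = inhibition above about 55%, limit read from the data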
# TLR4-MyD88 BLA: inhibitors of human TLR4-MyD88 binding; O00206+Q99836; HeLa CL3-4 TLR4/MyD88 BLA complementation, FRET ratio; inhibition, % at 8.4 µM; hit rate 0.18% among 200,000; in the data active = inhibition above about 25%;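 note: 0% = vehicle and 100% = reference inhibitor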
# PRMT1 inh: PRMT1 (human) inhibition, primary screen; Q99873; recombinant PRMT1, activity-based probe fluorescence polarization; inhibition, % at 2.79 µM; hit rate 1.3% among 370,000; AID 652257;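 active = inhibition above about 21% made by adding two undisclosed values, limit read from the data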
# ABHD5 PLIN5 PPI: ABHD5-PLIN5 protein interaction inhibition; AID 602281; inhibition, % at 4 µM; Split G. princeps luciferase complementation, luminescence, 4 h; Q00G26+Q8WTS1; hit rate 0.78% among 360,000;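 active = inhibition above the mean inhibition across every tested compound plus 3 SD, cut at about 22% in these data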;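 note: 0% = DMSO only wells and the 100% control is not disclosed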
# NOD2-RIPK2 inh: NOD2-RIPK2 protein interaction inhibition. O43353. CHO BLA complementation NOD2-RIPK2, CCF4 ratio. inhibition, % at 4.98 µM. hit rate 0.38% among 360,000; in the data active = inhibition above about 21%;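 note: 0% = vehicle only and 100% = reference blocker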
# TLR9-MyD88 inh: blocks human TLR9 binding to MyD88. AID 504734. inhibition, % at 4.98 µM. hit rate 0.21% among 340,000. CHO BLA complementation TLR9-MyD88, CCF4 FRET ratio. Q9NR96+Q99836;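 active = inhibition above the mean over all tested compounds plus 3 SD, cut at about 21% in these data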;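 note: 0% = DMSO only wells and 100% = clavulanate BLA inhibitor control wells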
# ABHD5 PLIN5 conf: ABHD5-PLIN5 interaction inhibition, confirmed. shares compounds with ABHD5 PLIN5 PPI. biochemical ABHD5-PLIN5 interaction, luminescence. inhibition, % at 4 µM. hit rate 67% among 2,200; in the data active = inhibition above about 23%;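 note: 0% = DMSO vehicle wells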
# HNF4 split-luc: counter-screen for ABHD5-PLIN5 inhibitors: HNF4 split-luciferase. hit rate 77% among 2,200. HNF4 dimerization, luminescence, biochemical. shares compounds with ABHD5 PLIN5 PPI. inhibition, % at 4 µM;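 active = mean inhibition across replicate wells exceeding the computed hit threshold, cut at about 13% in these data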;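 note: light from luciferase halves that rejoin when HNF4 fusion proteins dimerize; 0% = DMSO only wells and the 100% control is not given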
# NOD2 RIPK2 conf: confirmation of human NOD2-RIPK2 interaction inhibitors; shares compounds with NOD2-RIPK2 inh; CHO cells, NOD2-RIPK2 BLA complementation, CCF4 FRET; inhibition, % at 4.98 µM; hit rate 70% among 1,200; AID 624370;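 active = mean inhibition across replicates above a set limit taken from the earlier primary screen, cut at about 21% in these data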;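 note: 0% = DMSO-only wells and the high end = clavulanate BLA-blocked wells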
# BLA counter: counter-screen for NOD2-RIPK2 interaction inhibitors: BLA reporter; shares compounds with NOD2-RIPK2 inh; CHO BLA reporter, CCF4 FRET ratio, counterscreen; inhibition, % at 4.98 µM; hit rate 57% among 1,200;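 active = mean inhibition above the low-control mean inhibition plus three low-control SD, cut at about 11% in these data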;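 note: 0% = DMSO only wells and 100% = clavulanate high control wells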
# Granule exo CP1: blocks lytic granule exocytosis; shares compounds with Exocytosis inh; TALL-104 cells, LAMP-1 externalization, flow cytometry; stimulated with PMA plus thapsigargin; inhibition, % at 10 µM; hit rate 11% among 1,500; AID 651954; in the data active = inhibition above about 60%;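 note: 0% = stimulated vehicle wells and 100% = unstimulated wells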
# Numbers without * were called inactive; / = no result given.
SMILES,Exocytosis inh,TLR4-MyD88 BLA,PRMT1 inh,ABHD5 PLIN5 PPI,NOD2-RIPK2 inh,TLR9-MyD88 inh,ABHD5 PLIN5 conf,HNF4 split-luc,Granule exo CP1,others
O=C(c1ccc(Cl)cc1)C(CN1CCCC1)c1ccccc1 (configuration not stated),59*,/,6,48*,18,2,53*,103*,-9,
CC1=NOC(=O)/C1=C/c1ccc(-c2ccc(Cl)cc2)o1,78*,17,/,33*,-3,6,99*,107*,101*,
N#CCCN1CCC(N)=NC1=NC#N,/,/,3,/,/,/,/,/,/,
CCOc1ccccc1CN1CCN(Cc2[nH]c3ccccc3c2C)CC1CCO (configuration not stated),67*,6,1,27*,4,4,7,-1,-13,
CC(C)[C@@H]1NC(=O)[C@H]2C[C@@]3(C)c4ccccc4N[C@H]3N2C1=O,/,/,5,/,/,/,/,/,/,
COc1cccc(C(=O)Oc2ccccc2/C=C\C(=O)c2cc3ccccc3o2)c1,86*,12,3,83*,10,5,99*,101*,20,
COc1ccc(NC(=S)N(CCCN2CCCC2)Cc2cccn2Cc2ccc(Cl)cc2)cc1Cl,69*,9,-2,31*,5,7,13,-10,44,
FC(F)(F)c1cccc(NC(=S)N(CCCN2CCCC2)Cc2cccn2Cc2ccc(Cl)cc2)c1,68*,4,1,42*,8,-2,12,-12,22,
O=S(=O)(c1ccc(Br)s1)N1CCC(c2nc3ccccc3o2)CC1,/,/,7,/,/,/,/,/,/,
O=C(N/N=C/c1cc(Cl)cc(Cl)c1O)c1ccncc1,-8,/,24*,-1,32*,18,/,/,/,NOD2 RIPK2 conf=26*;BLA counter=26*
Fc1ccc(CNc2nc(-c3cccnc3)nc3ccccc23)cc1,6,/,-1,-4,5,0,/,/,/,
CN[C@H]1C[C@H]2c3[nH]c4cccc(-c5ccccc5)c4c3CCN2C[C@H]1[C@H](C)O,/,/,3,/,/,/,/,/,/,
CCOC(=O)c1c(-c2ccc(C)o2)csc1NC(=O)COC(=O)c1cccs1,97*,11,2,27*,16,1,10,28*,-4,
COc1ccc(C2CC(=O)C(c3ccc4ccccc4c3)=CN2Cc2ccccc2)cc1 (configuration not stated),/,/,-2,/,/,/,/,/,/,
N#Cc1cc(Oc2cccc3cccnc23)c(-n2nnc3ccccc32)cc1C#N,99*,3,4,69*,70*,19,13,50*,-11,NOD2 RIPK2 conf=-11;BLA counter=-3
Oc1ccc2[nH]cc(-c3cccs3)c2c1-c1ccccc1,/,/,5,/,/,/,/,/,/,
COC(=O)c1cn(C)c2ccc(S(=O)(=O)N(C)C3CCCCC3)cc2c1=O,5,/,-2,4,-9,3,/,/,/,
COC(=O)[C@]12C[C@H](CC(=O)NCCCN3CCCC3=O)C(=O)N(Cc3ccccc3)C1=C[C@H](C(C)C)O[C@@H]2C1CC1,/,/,-1,/,/,/,/,/,/,
C#CCOCCOCCOCCNc1nc(N2CCN(C(=O)CCCCCCCCCCNC(=O)Cn3cc(CCCCCN)nn3)CC2)nc(N2CCN(C(=O)CCCCCCCCCCNC(=O)[C@@H](CCC(=O)O)n3cc(CCCCCN)nn3)CC2)n1,-4,/,/,22,-8,-7,/,/,/,
C=CCOc1ccccc1C(=O)/C=C1/C(=O)Nc2ccccc21,10,/,23*,85*,65*,17,95*,97*,/,NOD2 RIPK2 conf=55*;BLA counter=0

# High-throughput results from PubChem BioAssay.
